Assay results as given in PubChem BioAssay (NCATS).
Records with an inconclusive call do not appear. Active and inactive are the calls of the source. Unless noted, no rule for the calls is given here.

Key:
[1] = qHTS profiling of the MIPE4 collection as inhibitors of Plasmodium falciparum (3D7) proliferation (AID 743344);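 also: scaled between DMSO vehicle wells and 0.29 µM artemisinin as full inhibition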; conditions: P. falciparum 3D7 in erythrocytes, SYBR Green DNA fluorescence, 72 h; at 28.5 µM unless noted
Method in brief: (§1)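 Parasite DNA was quantified by SYBR Green I fluorescence (ex 485, em 535 nm) after overnight lysis in saponin/Triton buffer at room temperature. Cultures at 0.3% parasitemia and 2.5% hematocrit were first exposed to compound for 72 h at 37 C; signals were normalised to artemisinin (0.29 uM) and vehicle wells.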

[2] = qHTS profiling of the MIPE4 collection as inhibitors of Plasmodium falciparum (DD2) proliferation (AID 743345); conditions: P. falciparum Dd2 in erythrocytes, SYBR Green DNA, 72 h; at 28.5 µM unless noted
Method in brief: as §1

[3] = qHTS profiling of the MIPE4 collection as inhibitors of Plasmodium falciparum (DD2) proliferation (Rep 2) (AID 743346); conditions: P. falciparum Dd2 in erythrocytes, SYBR Green DNA, 72 h; at 28.5 µM unless noted
Method in brief: as §1

[4] = qHTS profiling of the MIPE4 collection as inhibitors of Plasmodium falciparum (HB3) proliferation (AID 743347);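 also: plate controls were DMSO vehicle wells for no effect and artemisinin wells for full effect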; conditions: P. falciparum HB3 in erythrocytes, SYBR Green DNA, 72 h; at 28.5 µM unless noted
Method in brief: as §1

[5] = High-throughput drug toxicity screening in the BPDCN cell line Gen2.2 (AID 1224824); conditions: Gen2.2 BPDCN cells; at 45.8 µM (top of the series) unless noted;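 also: cells exposed to compounds for 48 h before reading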
Method in brief: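 Gen2.2 cells, 500 per well in phenol red-free RPMI with 10% FBS, exposed to compounds 48 h at 37 C, 5% CO2; viability by CellTiter-Glo luminescence. Percent activity scaled to DMSO (100%) and 9.2 uM bortezomib final (0%).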

[6] = High-throughput drug toxicity screening in the BPDCN cell line Cal-1 (AID 1224825); conditions: Cal-1 BPDCN cell viability, qHTS; at 45.8 µM (top of the series) unless noted
Method in brief: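 CellTiter-Glo luminescence after 48 h compound exposure; percent activity scaled with DMSO as 100% and bortezomib (9.2 uM final) as 0%. Cal-1 cells seeded at 500/well in RPMI, 10% FBS, no phenol red.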

[7] = qHTS assay for measurement of the activity of small molecule inhibitors on Zika virus induced Caspase-3 activity in human iPSC derived neural progenitor cells (hNPCs) (AID 1224857; active = well fitted inhibition curve with a large enough effect; also: % of control where 0% means no effect; nearly all actives have a fitted effect of over 65% in size)
Method in brief: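 Zika virus (2 FFU/cell) infection of human iPSC-derived NPCs, 6 h, following 1 h compound preincubation. Read-out: Caspase-Glo 3/7 luminescence.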

[8] = qHTS assay for measurement of the activity of small molecule inhibitors on Zika virus induced Caspase-3 activity in human astrocytoma cells (AID 1224859; active = well fitted inhibition curve with a large enough effect;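 also: plate controls were ZIKV-infected untreated cells for no effect and uninfected cells for full effect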)
Method in brief: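 Caspase activation in ZIKV-infected SNB-19 cells (2 FFU/cell, 6 h) measured by Caspase-Glo 3/7 luminescence after 30 min RT; compound pre-incubated 1 h; normalised to uninfected and infected controls.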

[9] = qHTS Screen of the MIPE 4.0 Collection Against Ewings Sarcoma (RDES) (AID 1259252; active = well fitted inhibition curve with a large enough effect; also: nearly all actives have a fitted effect of over 35% in size; also: potency is read from the fitted curve at half-maximal effect)
Method in brief: (§2)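 Log-phase cells in RPMI with 5% FBS attached for 4 h, then received compounds as a titration for 48 h at 37C, 5% CO2. Viability was read by CellTiter-Glo luminescence and normalized to DMSO and no-cell wells.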

[10] = qHTS Screen of the MIPE 4.0 Collection Against Ewings Sarcoma (EW8) (AID 1259255; active = well fitted inhibition curve with a large enough effect; also: nearly all actives have a fitted effect of over 35% in size; also: potency is read from the fitted curve at half-maximal effect;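 as to viability: 100% = DMSO-treated cells and 0% = medium-only wells without cells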)
Method in brief: as §2

[11] = qHTS Screen of the MIPE 4.0 Collection Against Ewings Sarcoma (TC32) (AID 1259256; active = well fitted inhibition curve with a large enough effect; also: nearly all actives have a fitted effect of over 45% in size; also: potency is read from the fitted curve at half-maximal effect)
Method in brief: as §2

[12] = qHTS Screen of the MIPE 4.0 Collection Against Ewings Sarcoma (TC71) (AID 1259253; active = well fitted inhibition curve with a large enough effect; also: nearly all actives have a fitted effect of over 40% in size; also: potency is read from the fitted curve at half-maximal effect)
Method in brief: as §2

SMILES	parasite growth, % of DMSO control [1]	parasite growth remaining, % of DMSO control (lower = more inhibition) [2]	parasite growth, % of control (lower = inhibition) [3]	growth, % of control [4]	cell viability, % of control (lower = more cytotoxic) [5]	viability (% of control) [6]	Potency [7]	Potency [8]	Potency [9]	Potency [10]	Potency [11]	Potency [12]
CC(=O)C1=C(O)C=C2Oc3c(C(C)=O)c(O)c(C)c(O)c3C2(C)C1=O (stereo not drawn)	82.6%	97.8%	81%	99%	141%	103%	inactive	inactive	inactive	inactive	inactive	–
CCc1ccc(C(=O)Nc2cc(CN3CCN(C)CC3)cc(C(F)(F)F)c2)cc1C#Cc1cnc2ccnn2c1	5.7%	6.73%	10.5%	3.13%	4.8%	4.46%	–	–	20.9 µM (active)	16.6 µM (active)	14.8 µM (active)	29.6 µM (active)
CCCCC(=O)O[C@]1(C(=O)CO)[C@@H](C)C[C@H]2[C@@H]3CCC4=CC(=O)C=C[C@]4(C)[C@@]3(F)[C@@H](O)C[C@@]21C	13.5%	78.8%	54.9%	22.8%	44%	51.8%	–	inactive	inactive	inactive	inactive	–
C[C@@]12C(=O)OC(=O)[C@@]1(C)C1CCC2O1	12.4%	14.9%	13.5%	7.05%	5.4%	3.87%	–	inactive	2.64 µM (active)	2.64 µM (active)	2.64 µM (active)	4.18 µM (active)
O=C(Nc1ccc(Oc2ccnc3[nH]ccc23)c(F)c1)c1cccn(-c2ccc(F)cc2)c1=O	35.8%	69.1%	29.2%	7.02%	83%	87.2%	–	inactive	inactive	inactive	inactive	inactive
C[C@H]1C[C@H]2[C@@H]3CCC4=CC(=O)C=C[C@]4(C)[C@@H]3C(=O)C[C@]2(C)[C@@]1(O)C(=O)CO	63%	97.9%	81.9%	86.6%	87.7%	108%	–	inactive	inactive	inactive	inactive	inactive
C[C@H](CCC(=O)O)[C@H]1CC[C@H]2[C@@H]3[C@H](O)C[C@@H]4C[C@H](O)CC[C@]4(C)[C@@H]3CC[C@]12C	–	–	–	–	114%	97.2%	–	inactive	inactive	inactive	inactive	inactive
COc1ccc(S(=O)(=O)Nc2cc(-c3c(O)ccc4ccccc34)c(O)c3ccccc23)cc1	29.2%	94.7%	23.7%	49.9%	5.48%	3.97%	–	inactive	16.6 µM (active)	4.18 µM (active)	18.7 µM (active)	10.5 µM (active)
C=C(C)[C@@H]1CC[C@]2(C)CC[C@]3(C)[C@H](CC[C@@H]4[C@@]5(C)CC[C@H](O)C(C)(C)[C@H]5CC[C@]43C)[C@@H]12	44.1%	92%	73.8%	37.4%	162%	121%	–	inactive	inactive	inactive	inactive	inactive
COC[C@H](NC(=O)c1cnc(C)s1)C(=O)N[C@@H](COC)C(=O)N[C@@H](Cc1ccccc1)C(=O)[C@@]1(C)CO1	5.4%	7.34%	12.2%	5.53%	0.973%	3.48%	–	inactive	0.132 µM (active)	0.105 µM (active)	0.148 µM (active)	0.296 µM (active)
CC(=O)O[C@H]1C[C@@H]2CC[C@H]3[C@H]4C[C@H]([N+]5(C)CCCCC5)[C@@H](OC(C)=O)[C@@]4(C)CC[C@@H]3[C@@]2(C)C[C@H]1N1CCCCC1	40.5%	–	37.1%	71.6%	216%	123%	–	inactive	7.43 µM (active)	8.33 µM (active)	7.43 µM (active)	–
COC(=O)[C@H](CCCN=C(N)N)NS(=O)(=O)c1ccc(C)cc1	–	–	–	–	94.4%	104%	–	inactive	inactive	inactive	inactive	inactive
C[C@]12C=CC(=O)N[C@@H]1CC[C@H]1[C@H]3CC[C@@H](C(=O)Nc4cc(C(F)(F)F)ccc4C(F)(F)F)[C@@]3(C)CC[C@@H]12	9.6%	9.12%	23.9%	26.4%	58.7%	93%	–	inactive	inactive	inactive	inactive	–
CC(=O)O[C@@]12CO[C@H]1C[C@H](O)[C@@]1(C)C(=O)[C@H](O)C3=C(C)[C@@H](OC(=O)C(O)[C@@H](NC(=O)OC(C)(C)C)c4ccccc4)C[C@@](O)([C@@H](OC(=O)c4ccccc4)[C@@H]21)C3(C)C (stereo partly drawn)	5.89%	18.8%	30.4%	4.16%	22.4%	8.89%	–	inactive	inactive	inactive	inactive	inactive
C=C1CCC2[C@](C)(CO)C(O)CC[C@]2(C)C1CC=C1C(=O)OCC1O (stereo partly drawn)	94.9% [at 57.5 µM]	85.2% [at 57.5 µM]	92.9% [at 57.5 µM]	46.9% [at 57.5 µM]	83.8% [at 92.2 µM]	110% [at 92.2 µM]	–	inactive	inactive	inactive	inactive	inactive
C[C@H](O)[C@@H]1C(=O)N2C(C(=O)O)=C(S[C@@H]3CN[C@H](CNS(N)(=O)=O)C3)[C@@H](C)[C@@H]12	107%	99.1%	82.6%	87.8%	119%	112%	–	inactive	inactive	inactive	inactive	inactive
COc1ccc2c(c1OC)C(=O)OC2[C@H]1c2c(cc3c(c2OC)OCO3)CCN1C (stereo partly drawn)	17.1%	20.7%	20.6%	16.4%	24.5%	8.98%	–	inactive	0.0935 µM (active)	0.0526 µM (active)	inactive	0.235 µM (active)
CN(C)CC(=O)N1CCC(c2ccc(NC(=O)c3ncc(C#N)[nH]3)c(C3=CCCCC3)c2)CC1	12.3%	16.6%	12.3%	9.47%	168%	28.6%	–	inactive	13.2 µM (active)	18.7 µM (active)	20.9 µM (active)	16.6 µM (active)
NS(=O)(=O)OC[C@@H]1C[C@@H](n2ccc3c(N[C@H]4CCc5ccccc54)ncnc32)C[C@H]1O	23.8%	92.9%	46.9%	51%	6.59%	2.9%	–	inactive	0.332 µM (active)	0.132 µM (active)	0.148 µM (active)	0.264 µM (active)
O=C(NCc1ccccc1)[C@H](Cc1ccccc1)NC(=O)[C@@H]1O[C@@H]1C(=O)NCCc1ccc(O)cc1	17.3%	44.7%	16.7%	33.6%	49%	54.1%	–	inactive	1.05 µM (active)	1.05 µM (active)	1.18 µM (active)	–
C#Cc1cccc(Nc2ncnc3cc(OCCOC)c(OCCO)cc23)c1	6.81%	–	18.2%	4.56%	38.2%	12.5%	–	inactive	0.935 µM (active)	9.35 µM (active)	8.33 µM (active)	18.7 µM (active)
C[C@]12CCC(=O)C=C1[C@@H]1CC1[C@H]1[C@H]3[C@@H]4C[C@H]4[C@@]4(CCC(=O)O4)[C@@]3(C)CC[C@H]12 (stereo partly drawn)	65.8%	82.7%	41.4%	71.4%	75.3%	92.9%	–	inactive	inactive	inactive	inactive	–
CCc1nc(-c2cccc(C)c2)c(-c2ccnc(NC(=O)c3ccccc3)c2)s1	21.9%	47.6%	49.3%	29.7%	229%	25.7%	–	inactive	14.8 µM (active)	20.9 µM (active)	20.9 µM (active)	18.7 µM (active)
CCCNS(=O)(=O)Nc1ncnc(OCCOc2ncc(Br)cn2)c1-c1ccc(Br)cc1	102%	–	82.3%	–	180%	117%	–	inactive	inactive	inactive	inactive	inactive
CC(C)n1cnc2c(NCCc3ccc(O)cc3)nc(-c3csc4ccccc34)nc21	5.76%	9.54%	13.2%	8.98%	11.4%	2.43%	–	inactive	2.35 µM (active)	13.2 µM (active)	4.18 µM (active)	4.18 µM (active)
CCNC(=O)c1cc2c(-c3cc(OCCN4CCCC4)c(Cl)cc3Cl)nc(N)nc2s1	10.8%	9.23%	25.1%	–	13.8%	13.8%	–	inactive	1.18 µM (active)	1.18 µM (active)	0.59 µM (active)	1.32 µM (active)
C[C@@H](Cc1cc2c(c(C(N)=O)c1)N(CCCO)CC2)NCCOc1ccccc1OCC(F)(F)F	–	84%	58.3%	85.9%	183%	97.3%	–	inactive	inactive	inactive	inactive	inactive
CN(CC(=O)N(Cc1ccc(C2CCCCC2)cc1)c1ccc(C(=O)O)c(O)c1)S(=O)(=O)c1c(F)c(F)c(F)c(F)c1F	51%	95.9%	53.5%	27.9%	52.5%	3.33%	–	inactive	18.7 µM (active)	9.35 µM (active)	6.62 µM (active)	8.33 µM (active)
O=C(O)C=Cc1ccc(Cn2ccnc2)cc1	90.5%	100%	96.2%	95.1%	243%	124%	–	inactive	inactive	inactive	inactive	inactive
CC(C)N(CC[C@H](c1ccccc1)c1cc(CO)ccc1O)C(C)C	–	–	26.5%	103%	145%	101%	–	inactive	inactive	inactive	inactive	inactive
